# Assay results published in PubChem BioAssay.
# “And” between values parts separate entries of the source, which are not always exact repeats. Equal values may be shown once. For some assays here: Measured potencies and affinities stand elsewhere. The source made the active and inactive calls.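 Rule for the calls, unless noted: active = compounds killing one labelled cell type while sparing the other, by normalised counts and ratio limits, not self-fluorescent; inactive = the rest.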
# Tests used:
# [1] = polyglutamine-triggered caspase-3 activation inhibitors, cell-based (AID 1583); settings: polyglutamine-induced caspase-3 activation, cell assay; stronger effect = higher value;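 tested at 10 µM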
# [2] = suppressors of polyQ aggregation in yeast, 75Q-TubU reporter (AID 1593); settings: Yeast 75Q polyglutamine aggregation reporter
# [3] = rescue of polyQ-huntingtin neuronal dysfunction in worms, whole organism, C. elegans mechanosensory neurons, N-terminal huntingtin (AID 1599); settings: touch response, stronger effect = higher value
# [4] = inhibitors of mitochondrial cytochrome c release, biochemical, purified mitochondria (AID 1603); settings: stronger effect = lower value;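 note: mouse liver mitochondria challenged with calcium chloride; signal normalized to the plate average as 100%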
# [5] = inhibitors of polyQ protein aggregation (AID 1604); settings: polyglutamine-induced protein aggregation inhibition assay; stronger effect = higher value; tested at 2.5 µM
# [6] = enhancers of glutamate uptake in motor neurons, MN-1 cell line (AID 1612); settings: MN-1 motor neuron cells, stronger effect = higher value;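 note: tested at 1 µM final; 0% = mean of DMSO vehicle wells on each plate; positive means more glutamate uptake than control and negative means less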
# [7] = reducers of polyQ inclusions in PC12 cells, cell-based, NGF-treated PC12, GFPQ80 (AID 1614); settings: PC12 NGF-treated GFP-polyQ80 inclusion reduction;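 note: lower means fewer inclusions and 0 means no inclusions at all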
# [8] = suppressors of polyglutamine aggregation in yeast, 75Q-TubH (AID 1616); settings: S. cerevisiae 75Q-TubH polyglutamine aggregation suppression; stronger effect = higher value
# [9] = target: 6-phosphogluconate dehydrogenase, decarboxylating (Homo sapiens) (UniProt P52209); experiment: 6PGD enzyme inhibitors, primary screen, biochemical, human, recombinant enzyme, NADPH absorbance (AID 1159550;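 active = at least 20% inhibition of 6-phosphogluconate dehydrogenase activity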); settings: recombinant 6PGD, NADPH absorbance 341 nm; at 10 µM; stronger effect = higher value
# [10] = differential killing of epithelial or mesenchymal cells, primary screen, imaging, PC-3E GFP, TEM4-18 mCherry, co-culture (AID 1345086); settings: imaging cell counts, at 1 µM; for red/green cell ratio (normalised): actives lie on both sides, counts scaled to control wells, 1 = unselective;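 for all read-outs here: cells exposed to compound for 72 h before imaging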;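 for red/green cell ratio (normalised): normalised mesenchymal count divided by normalised epithelial count so high means epithelial killing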
# [11] = target: NAD(+) hydrolase SARM1 (Homo sapiens) (UniProt Q6SZW1); experiment: SARM1 TIR NADase inhibitors, cell lysate, NAD-Glo luminescence (AID 1508614;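 active = compound whose remaining NAD level is above about 45 nM, limit read from the data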;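 note: higher remaining NAD means stronger inhibition of SARM1 NADase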); settings: SAM-TIR HEK293T lysate NADase, at 1 µM, stronger effect = higher value
# [12] = liver-stage malaria parasite growth inhibition, primary screen, cell-based, HepG2, luciferase luminescence, HepG2 viability (AID 624349; in the data active = parasite load remaining mostly below about 12%, no sharp cut-off; inactive = mostly above about 10%;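 note: 100% = mean of DMSO negative control wells on the same plate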); settings: P. berghei liver stage in HepG2, luciferase luminescence, concentration not given here; parasite load remaining: stronger effect = lower value; viability: measured here: HepG2 viability without parasites
# [13] = sensitizers of A549 cells to miR-34 induction, primary screen, imaging, A549 dox-inducible miR-34, nuclei and caspase counts (AID 1347080;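 active = compounds whose cell count with miR-34 switched on is under 0.7 times the count with it off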); settings: A549 miR-34 inducible, Hoechst nuclei count, 48 h
# [14] = target: Mitogen-activated protein kinase 7 (Homo sapiens) (UniProt Q13164); experiment: ERK5 transactivation activators in reporter cells, primary screen, cell-based, HTS (AID 1508626;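 active = luciferase signal above three times the same-plate solvent-only control wells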;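 note: luciferase driven by Gal4-ERK5 fusion binding five Gal4 sites before minimal TATA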); settings: HeLa Gal4-ERK5 transactivation, 18 h, at 5 µM, stronger effect = higher value
# [15] = hESC survival regulators, cell-based (AID 493140; call rule not given here;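 note: cells exposed to compounds for four days before counting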); settings: human embryonic stem cell survival screen; stronger effect = higher value
# [16] = survival rescue of mitochondrial mutant cells in low glucose, primary screen, MELAS cybrids, Rieske KO mouse fibroblasts, CellTiter-Glo (AID 1508586;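 active = mean z-score across replicates of 1.96 or higher in either the MELAS or the Rieske mutant cell line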;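 note: z relative to plate mean and SD of compound and empty wells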)
# [17] = viability rescue of complex I mutant cybrids, primary screen, cell-based, galactose medium, ATP luminescence (AID 1645843;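 active = z-score of at least 1.8 in each of two replicates, scored against plate mean and spread of sample wells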;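 note: positive z means more ATP and so rescue of galactose-driven cybrid death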); settings: complex I mutant cybrid cells, 72 h, stronger effect = higher value
# [18] = measured here: epithelial PC-3E GFP cell survival
# [19] = measured here: mesenchymal TEM4-18 mCherry cell survival
# [20] = stronger effect = lower value, cell number ratio, induced over uninduced
# [21] = measured here: relative caspase fold change +Dox/-Dox
# [22] = measured here: total cells with miR-34 induction, stronger effect = lower value
# [23] = measured here: total cells without miR-34 induction
# [24] = MELAS cybrid survival, CellTiter-Glo 48 h, stronger effect = higher value
# [25] = Rieske KO mouse fibroblast survival, CellTiter-Glo 72 h
# Sequence of NAD(+) hydrolase SARM1 (Homo sapiens) (Q6SZW1 whole entry, looked up): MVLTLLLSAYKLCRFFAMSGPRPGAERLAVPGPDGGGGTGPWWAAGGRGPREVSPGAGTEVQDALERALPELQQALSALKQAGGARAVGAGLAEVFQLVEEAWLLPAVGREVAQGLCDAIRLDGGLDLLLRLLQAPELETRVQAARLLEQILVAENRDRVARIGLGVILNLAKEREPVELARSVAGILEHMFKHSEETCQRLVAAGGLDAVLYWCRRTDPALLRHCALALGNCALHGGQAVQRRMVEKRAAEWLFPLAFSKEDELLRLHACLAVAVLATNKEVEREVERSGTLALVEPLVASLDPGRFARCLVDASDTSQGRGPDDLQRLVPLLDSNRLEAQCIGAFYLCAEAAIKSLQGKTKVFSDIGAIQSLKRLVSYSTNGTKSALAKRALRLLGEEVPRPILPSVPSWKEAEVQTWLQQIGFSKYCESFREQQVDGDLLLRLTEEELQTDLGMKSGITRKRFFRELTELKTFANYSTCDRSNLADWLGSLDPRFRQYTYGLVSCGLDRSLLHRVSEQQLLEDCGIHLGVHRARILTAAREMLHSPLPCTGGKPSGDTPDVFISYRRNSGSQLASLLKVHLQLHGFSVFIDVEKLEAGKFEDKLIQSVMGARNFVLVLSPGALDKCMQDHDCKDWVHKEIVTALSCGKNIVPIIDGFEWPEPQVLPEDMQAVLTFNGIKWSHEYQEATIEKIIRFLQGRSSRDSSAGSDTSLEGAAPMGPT
# Sequence of 6-phosphogluconate dehydrogenase, decarboxylating (Homo sapiens) (P52209 whole entry, looked up): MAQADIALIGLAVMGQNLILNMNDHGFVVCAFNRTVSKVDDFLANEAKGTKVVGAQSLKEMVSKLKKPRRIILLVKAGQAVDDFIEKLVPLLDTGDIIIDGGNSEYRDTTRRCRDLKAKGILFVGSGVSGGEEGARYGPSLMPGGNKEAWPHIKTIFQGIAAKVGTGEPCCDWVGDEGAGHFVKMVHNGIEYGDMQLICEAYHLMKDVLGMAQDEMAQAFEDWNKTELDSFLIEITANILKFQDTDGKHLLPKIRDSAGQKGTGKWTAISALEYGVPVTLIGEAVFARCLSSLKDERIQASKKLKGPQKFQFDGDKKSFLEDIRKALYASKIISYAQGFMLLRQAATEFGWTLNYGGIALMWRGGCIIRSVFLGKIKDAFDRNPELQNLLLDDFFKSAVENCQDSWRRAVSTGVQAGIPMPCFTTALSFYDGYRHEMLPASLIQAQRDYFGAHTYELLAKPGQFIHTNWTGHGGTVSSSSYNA
# Sequence of Mitogen-activated protein kinase 7 (Homo sapiens) (Q13164 whole entry, looked up, the tested form may be a part): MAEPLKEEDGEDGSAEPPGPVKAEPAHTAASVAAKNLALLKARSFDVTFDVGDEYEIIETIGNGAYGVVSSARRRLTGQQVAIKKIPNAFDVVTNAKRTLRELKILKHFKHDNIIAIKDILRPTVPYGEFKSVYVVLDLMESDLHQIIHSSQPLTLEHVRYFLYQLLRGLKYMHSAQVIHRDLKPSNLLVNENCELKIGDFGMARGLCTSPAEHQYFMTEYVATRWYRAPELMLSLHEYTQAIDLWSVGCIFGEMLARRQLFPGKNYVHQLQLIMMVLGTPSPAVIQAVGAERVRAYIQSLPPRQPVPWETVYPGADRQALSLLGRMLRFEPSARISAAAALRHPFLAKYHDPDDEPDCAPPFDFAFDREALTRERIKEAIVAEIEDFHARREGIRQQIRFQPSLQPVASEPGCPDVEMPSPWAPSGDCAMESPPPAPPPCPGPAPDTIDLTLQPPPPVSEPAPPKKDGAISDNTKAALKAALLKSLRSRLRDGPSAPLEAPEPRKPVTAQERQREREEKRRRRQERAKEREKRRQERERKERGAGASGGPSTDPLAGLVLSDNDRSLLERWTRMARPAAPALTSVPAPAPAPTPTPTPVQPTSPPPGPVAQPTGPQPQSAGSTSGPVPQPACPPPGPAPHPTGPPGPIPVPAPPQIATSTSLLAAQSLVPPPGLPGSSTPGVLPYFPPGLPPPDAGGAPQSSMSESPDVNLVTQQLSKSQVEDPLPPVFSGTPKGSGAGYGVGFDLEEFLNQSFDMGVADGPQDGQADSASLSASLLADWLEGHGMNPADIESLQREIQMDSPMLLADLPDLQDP
structure (smiles),measurement,setting,value
CC(=C(CCOP(=O)(O)O)SC(=O)c1ccccc1)N(C=O)Cc1cnc(C)nc1N,inhibition,[1],9.82%
same,score,[2],1.37
same,rescue above control,[3],3.18
same,cytochrome c release ratio,[4],0.86
same,inhibition of aggregation,[5],39.4%
same,glutamate uptake change,[6],18.4%
same,inclusion score,[7],2
same,aggregation suppression score,[8],0.998
same,inhibition,[9],-10.8% (inactive)
same,red/green cell ratio (normalised),[10],0.95 (inactive)
same,normalised cell number,[10]; [18],1.05
same,normalised cell number,[10]; [19],1
same,remaining NAD,[11],10 nM (inactive)
CC[C@H]1OC(=O)C[C@@H](O)[C@H](C)[C@@H](O[C@@H]2O[C@H](C)[C@@H](O[C@H]3C[C@@](C)(O)[C@@H](O)[C@H](C)O3)[C@H](N(C)C)[C@H]2O)[C@@H](CC=O)C[C@@H](C)C(=O)/C=C/C(C)=C/[C@@H]1CO[C@@H]1O[C@H](C)[C@@H](O)[C@@H](OC)[C@H]1OC,parasite load remaining,[12],131% (inactive) and 58.3% (inactive)
same,viability,[12],85.6% and 145%
same,inhibition,[9],1.55% (inactive)
same,red/green cell ratio (normalised),[10],1.03 (inactive)
same,normalised cell number,[10]; [18],1.05
same,normalised cell number,[10]; [19],1.08
same,fold change,[13]; [20],0.905 (inactive)
same,fold change,[13]; [21],5.16
same,cell count,[13]; [22],12000
same,cell count,[13]; [23],13200
same,remaining NAD,[11],10 nM (inactive)
same,luciferase signal,[14],16 AU (inactive)
Nc1c2ccccc2nc2ccccc12 (tested in a mixture with another compound),parasite load remaining,[12],2.09% (inactive) and 61.1% (inactive)
same,viability,[12],97.8% and 80.2%
same,inhibition,[9],3.89% (inactive)
same,red/green cell ratio (normalised),[10],0.94 (inactive)
same,normalised cell number,[10]; [18],1.25
same,normalised cell number,[10]; [19],1.17
same,fold change,[13]; [20],1.59 (inactive)
same,fold change,[13]; [21],1.23
same,cell count,[13]; [22],1530
same,cell count,[13]; [23],960
same,remaining NAD,[11],10 nM (inactive)
same,luciferase signal,[14],80 AU (inactive)
O=c1ccc2cc(O)c(O)cc2o1,survival,[15],5.75 (inactive)
same,parasite load remaining,[12],19.5% (inactive) and 73.2% (inactive)
same,viability,[12],92.8% and 68.7%
same,inhibition,[9],2.61% (inactive)
same,red/green cell ratio (normalised),[10],1.16 (inactive)
same,normalised cell number,[10]; [18],0.88
same,normalised cell number,[10]; [19],1.02
same,fold change,[13]; [20],0.832 (inactive)
same,fold change,[13]; [21],1.64
same,cell count,[13]; [22],6390
same,cell count,[13]; [23],7680
same,luciferase signal,[14],72 AU (inactive)
CCCCN1CCCCC1C(=O)Nc1c(C)cccc1C (stereo not given),inhibition,[1],17%
same,score,[2],1.42
same,rescue above control,[3],-7.52
same,cytochrome c release ratio,[4],0.81
same,inhibition of aggregation,[5],-27.4%
same,glutamate uptake change,[6],1.83%
same,inclusion score,[7],2
same,aggregation suppression score,[8],1.3
same,survival,[15],10.1 (inactive)
same,inhibition,[9],3.83% (inactive)
same,red/green cell ratio (normalised),[10],1.17 (inactive)
same,normalised cell number,[10]; [18],1.13
same,normalised cell number,[10]; [19],1.33
same,z-score,[16]; [24],-0.429 (inactive) and 0.622 (inactive) and -0.162 (inactive)
same,z-score,[16]; [25],-0.124 and 0.613 and -0.528
same,remaining NAD,[11],10 nM (inactive)
same,luciferase signal,[14],68 AU (inactive)
same,z-score,[17],0.545 (inactive)
Cc1[nH]ccc2c1[nH]c1cc(=O)ccc12,survival,[15],3 (inactive)
same,parasite load remaining,[12],74.5% (inactive) and 99.2% (inactive) and 81.5% (inactive)
same,viability,[12],88.4% and 65.9% and 69.9%
same,inhibition,[9],8.86% (inactive)
same,red/green cell ratio (normalised),[10],0.84 (inactive)
same,normalised cell number,[10]; [18],1
same,normalised cell number,[10]; [19],0.83
same,fold change,[13]; [20],0.837 (inactive)
same,fold change,[13]; [21],1.33
same,cell count,[13]; [22],6490
same,cell count,[13]; [23],7750
same,luciferase signal,[14],76 AU (inactive)
NCC(O)CC(=O)O (stereo not given),inhibition,[1],11.2%
same,score,[2],1.7
same,rescue above control,[3],-10.6
same,cytochrome c release ratio,[4],1.09
same,inhibition of aggregation,[5],57.7%
same,glutamate uptake change,[6],9.66%
same,inclusion score,[7],2
same,aggregation suppression score,[8],1.63
same,parasite load remaining,[12],157% (inactive)
same,viability,[12],91.4%
same,inhibition,[9],-18.3% (inactive)
same,red/green cell ratio (normalised),[10],0.75 (inactive)
same,normalised cell number,[10]; [18],1.28
same,normalised cell number,[10]; [19],0.96
same,remaining NAD,[11],10 nM (inactive)
same,luciferase signal,[14],44 AU (inactive)
CC(C(=O)O)c1cccc(Oc2ccccc2)c1 (stereo not given),inhibition,[1],-4.11%
same,score,[2],0.02
same,rescue above control,[3],4.41
same,cytochrome c release ratio,[4],0.68
same,inhibition of aggregation,[5],72.7%
same,glutamate uptake change,[6],5.16%
same,inclusion score,[7],2
same,aggregation suppression score,[8],0.0306
same,survival,[15],1.75 (inactive)
same,inhibition,[9],15.8% (inactive)
same,red/green cell ratio (normalised),[10],0.89 (inactive)
same,normalised cell number,[10]; [18],1.13
same,normalised cell number,[10]; [19],1
same,z-score,[16]; [24],-0.0579 (inactive) and -0.205 (inactive) and 0.473 (inactive)
same,z-score,[16]; [25],-0.141 and -0.109 and 0.281
same,remaining NAD,[11],10 nM (inactive)
same,luciferase signal,[14],72 AU (inactive)
same,z-score,[17],0.865 (inactive)
CCCCCCCCCc1ccc(OCCOCCOCCOCCOCCOCCOCCOCCOCCO)cc1,parasite load remaining,[12],-0.79% (active)
same,viability,[12],85%
same,inhibition,[9],-15.2% (inactive)
same,red/green cell ratio (normalised),[10],1.03 (inactive)
same,normalised cell number,[10]; [18],1.14
same,normalised cell number,[10]; [19],1.18
same,fold change,[13]; [20],0.78 (inactive)
same,fold change,[13]; [21],2.5
same,cell count,[13]; [22],2440
same,cell count,[13]; [23],3120
same,remaining NAD,[11],10 nM (inactive)
same,luciferase signal,[14],40 AU (inactive)
CC1(C)C=Cc2cc3ccc(=O)oc3cc2O1,inhibition,[9],5.11% (inactive)
same,red/green cell ratio (normalised),[10],0.99 (inactive)
same,normalised cell number,[10]; [18],1.07
same,normalised cell number,[10]; [19],1.05
same,luciferase signal,[14],56 AU (inactive)
CC(=O)Oc1cc(-c2coc3cc(OC(C)=O)c(OC(C)=O)c(OC(C)=O)c3c2=O)cc(OC(C)=O)c1OC(C)=O,inhibition,[9],-14.8% (inactive)
same,red/green cell ratio (normalised),[10],0.88 (inactive)
same,normalised cell number,[10]; [18],1.23
same,normalised cell number,[10]; [19],1.08
same,luciferase signal,[14],36 AU (inactive)
COc1c(CC(=O)c2cc3c(cc2O)OC(C)(C)C(O)C3)ccc2c1C=CC(C)(C)O2 (stereo not given),inhibition,[9],5.33% (inactive)
same,red/green cell ratio (normalised),[10],0.66 (inactive)
same,normalised cell number,[10]; [18],1.48
same,normalised cell number,[10]; [19],0.97
same,luciferase signal,[14],40 AU (inactive)
